Screening data: PubChem, several laboratories
NLRP3 yeast inh – inhibitors of NALP3 inflammasome in yeast; hit rate 0.39% among 330,000; inhibition, % at 10 µM; Yeast reconstituted NLRP3/ASC/caspase-1, beta-gal luminescence, 24 h;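 active = inhibition of 50% or more; inactive = inhibition below 50%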
SUMO Mot1 rescue – inhibitors of SUMOylation pathway: yeast Mot1-301 growth rescue | S. cerevisiae Mot1-301 growth rescue, ATP luminescence, 38.5C; percent above DMSO median, 100 means doubled | growth rescue, % at 18.8 µM | hit rate 1% among 320,000 | AID 2716;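 active = every valid replicate shows activation above 250% relative to neutral control wells; inactive = the rest, any valid replicate at or below 250%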
CHT PAM – allosterically activates the human high affinity choline transporter; Q9GZV3; hit rate 0.49% among 310,000; B-score at 10 µM; CHT-expressing cells, membrane potential dye, choline EC20; hits give high values; LV-AA mutant CHT in HEK293 cells;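 active = initial fluorescence not abnormally high and integrated response B-score, plate-corrected, over 3 SD above library mean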
Target sequence (Q9GZV3 whole entry, looked up): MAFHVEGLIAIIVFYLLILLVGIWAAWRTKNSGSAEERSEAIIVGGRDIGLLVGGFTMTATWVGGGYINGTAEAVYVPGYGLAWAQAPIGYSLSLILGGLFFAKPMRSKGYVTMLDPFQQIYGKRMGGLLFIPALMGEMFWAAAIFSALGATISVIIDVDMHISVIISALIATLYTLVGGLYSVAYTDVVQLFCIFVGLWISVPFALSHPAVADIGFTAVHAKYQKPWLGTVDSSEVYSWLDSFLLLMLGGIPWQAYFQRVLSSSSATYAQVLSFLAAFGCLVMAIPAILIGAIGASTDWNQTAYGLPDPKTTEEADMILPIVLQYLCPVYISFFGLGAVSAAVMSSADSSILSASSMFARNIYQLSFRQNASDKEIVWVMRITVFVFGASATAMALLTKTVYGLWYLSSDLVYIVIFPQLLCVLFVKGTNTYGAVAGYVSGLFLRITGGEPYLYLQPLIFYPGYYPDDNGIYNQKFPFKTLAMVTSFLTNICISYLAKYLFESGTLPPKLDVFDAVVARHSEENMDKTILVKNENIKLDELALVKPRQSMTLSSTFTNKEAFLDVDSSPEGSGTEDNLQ
CHT inh – inhibits the human high affinity choline transporter; Q9GZV3; hit rate 0.86% among 310,000; AID 488975; CHT-expressing cells, membrane potential dye, choline response; hits give low values; B-score at 10 µM;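 active = B-score over 3 SD under the library average, and starting fluorescence ratio not unusually high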;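 also: choline stimulus applied at its EC90 after an EC20 pre-addition; B-score computed on integrated fluorescence ratio after choline addition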
Bfl-1 A1 inh – inhibitors of the anti-apoptotic protein A1, read as caspase activation; caspase activation, % (concentration not given with the values); hit rate 0.066% among 330,000; MEF A1-2A-BIM cells, Caspase-Glo 3/7 luminescence, 3 h; percent of clofoctol response, vehicle zero;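 active = over half of replicate activation scores above 10%, or exactly half above 10 with the replicate mean above 10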
NALP1 yeast inh – NALP1 inhibition; S. cerevisiae NALP1/ASC/caspase-1 growth, X-gal OD620, 72 h; inhibition, % at 10 µM; hit rate 0.61% among 280,000; in the data active = inhibition mostly above about 24%, no sharp cut-off; inactive = mostly below about 32%
CHT inh conf – human CHT inhibition, confirmatory screen; hit rate 70% among 2,400; AID 493221; CHT-expressing cells, choline membrane potential dye; LV-to-AA substituted CHT, HEK293 cells; shares compounds with CHT inh; CHT activity remaining % of control (hits give low values), % at 10 µM;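 active = choline transporter activity left, mean of duplicates at 10 µM, below buffer-only control mean minus 3 SD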;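 also: depolarization triggered by choline at its EC90 following an EC20 pre-addition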
HEK293 MPD ctr – CHT inhibitor counter-screen hit in parental HEK293 cells | shares compounds with CHT inh | membrane potential dye, choline response; active = decrease or increase beyond buffer ±3SD | membrane potential ratio readout (active if shifted either direction beyond buffer ±3SD; no single direction) at 10 µM | hit rate 4% among 2,400 | AID 493222;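 also: parental cells lack the transporter so any hit is non-specific; ratio is peak minus trough fluorescence over baseline after EC90 choline challenge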
Numbers stand for hits; . = inactive; ? = inconclusive; / = no result given. Shown are actives, neighbours in structure and some others; about 3% of the full set was active somewhere.

SMILES	NLRP3 yeast inh	SUMO Mot1 rescue	CHT PAM	CHT inh	Bfl-1 A1 inh	NALP1 yeast inh	CHT inh conf	HEK293 MPD ctr
CC(C)C(NCC(=O)Nc1ccccc1C(=O)NC1CC1)c1ccccc1 (configuration not stated)	.	.	/	/	.	/	/	/
Cc1ccc(NC(=S)Nc2ccc3[nH]c(=O)[nH]c3c2)cc1C	.	.	.	-6.9	.	.	63%	.
Cc1cc(NCCCn2ccnc2)n2ncc(-c3ccc(Cl)cc3)c2n1	.	.	.	-5.4	.	.	61%	.
CCN1/C(=C/C=C/c2sc3ccccc3[n+]2CC)Sc2ccccc21	.	.	.	.	.	/	/	/
N#C/C(C(=O)c1ccccc1)=C1/SC=C(N)N1c1ccccc1	/	/	/	/	/	.	/	/
O=C1C[C@H]2[C@H](CO)[C@@H](OC(=O)c3ccc(-c4ccccc4)cc3)C[C@H]2O1	.	.	.	-5.8	.	.	64%	.
Cn1nc(C(F)(F)F)c(-c2ccccc2)c1NC(=O)c1cccnc1	.	.	.	-5.3	.	.	32%	.
CC(NC(=O)COC(=O)c1cc(S(=O)(=O)N2CCOCC2)ccc1F)c1ccccc1 (configuration not stated)	.	.	/	/	.	/	/	/
Cc1ccc(S(=O)(=O)Nc2nc3ccccc3nc2NCc2ccco2)cc1	.	.	.	.	.	.	/	/
O=C(NNc1cc(Br)c(O)c(Br)c1)c1ccccc1	.	.	.	-7.4	?	.	47%	.
Cc1ccc(-c2cccc(CN3CCN(C(C)C)C(CCO)C3)c2)o1 (configuration not stated)	.	.	.	-5.3	.	.	37%	.
O=C1c2ccccc2-c2cccnc21	.	.	.	-6.77	.	.	37.3%	.
COc1ccc(/C=C/C(=O)OCC(=O)Nc2ccc(N3CCOCC3)cc2)cc1OC	.	.	.	-5	.	.	.	.
COc1ccc(/C=C2/SC(=S)N(CCCC(=O)N3CCN(C)CC3)C2=O)cc1	.	.	.	-6.5	.	.	42%	.
C/C(=N\NC(=S)Nc1ccccc1C)c1cc2ccccc2o1	.	.	.	.	.	/	/	/
O=C(OCc1ccc([N+](=O)[O-])cc1)c1cc([N+](=O)[O-])ccc1N1CCOCC1	.	.	.	.	.	/	/	/
CCOC(=O)C1=C(COC(=O)C2CC(=O)N(c3ccccc3F)C2)NC(=O)NC1C (configuration not stated)	.	.	/	/	.	/	/	/
Clc1ccc2c(N3CCCC3)ccnc2c1	.	.	.	-8	.	.	26%	.
Cc1cccc(NC(=O)NCc2ccc3c(c2)OCO3)c1C	.	.	.	-5.2	.	.	.	.
CC(C)NC(=O)N(C)C[C@H]1Oc2ccc(NC(=O)Nc3ccccc3)cc2C(=O)N([C@@H](C)CO)C[C@@H]1C	.	.	/	/	.	/	/	/
COc1ccccc1CC(Cc1nc2ccccc2[nH]1)c1nc2ccccc2[nH]1 (configuration not stated)	.	.	.	-8.6	.	.	36%	.
CCOc1cc(C)c(Cl)cc1S(=O)(=O)NCc1ccco1	.	.	.	.	.	.	/	/
Cc1nc(N2CCCCC2C)c2c(C)c(C(=O)Nc3ccccc3C(F)(F)F)sc2n1 (configuration not stated)	.	.	.	-7.5	.	.	.	.
Nn1c(SCC(=O)Nc2cccc(S(N)(=O)=O)c2)nnc1C1CC1	.	.	.	.	.	.	/	/
COc1ccc(N2CC(C(=O)N/N=C/c3cc([N+](=O)[O-])ccc3O)CC2=O)cc1 (configuration not stated)	.	.	.	.	.	.	/	/
NC(=O)CC(NC(=O)c1ccccc1)c1ccc(N2CCc3ccccc3C2)c([N+](=O)[O-])c1 (configuration not stated)	.	.	.	-9.49	.	.	17.9%	.
Cc1cccc(NC(=O)/C(C#N)=C/c2ccc(Cl)cc2)n1	.	.	.	.	.	.	/	/
O=[N+]([O-])c1ccc(S(=O)(=O)c2ccccc2)nc1	.	.	.	.	.	.	/	/
